Assay [1] can be described thus: optical density shifts of acrAB sulA E. coli – strain DRC41, OD650, 48 h, E. coli filamentation inducer project, primary screen (AID 1152).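 Also: E. coli MC1000 strain DRC41 lacking acrAB efflux pump and sulA.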 The conditions noted are these: higher = more signal, called active from +8 up or from −8 down.
A short description of assay [2]: probe aLefty1 binding on compound microarray – biochemical, small-molecule microarray, 635/667 nm fluorescence, primary screen (AID 1153).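 Also: score merges spot fluorescence with signal-to-noise ratio from the scanned slide images.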 The conditions noted are these: higher = more signal.
Assay [3] can be described thus: plasmodial surface anion channel blockers, osmotic lysis – cell-based, P. falciparum Indochina, OD700, 1 h, primary screen (AID 1154). As to conditions: P. falciparum Indochina infected RBC osmotic lysis, higher = more signal, called active from +8 up or from −8 down.
Assay [4] can be described thus: plasmodial surface anion channel blockers, osmotic lysis – cell-based, P. falciparum Indochina, OD700, 2 h, primary screen (AID 1155).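 Also: lysis reports solute entry through the parasite surface anion channel PSAC.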 As to conditions: P. falciparum Indochina infected erythrocytes, higher = more signal, called active from +8 up or from −8 down.
A short description of assay [5]: changes in parasitized red cell lysis, either direction – P. falciparum Indochina, OD700, 3 h, PSAC antagonist project, primary screen (AID 1156). The conditions noted are these: P. falciparum-infected erythrocytes, osmotic lysis, higher = more signal, called active from +8 up or from −8 down.
A short description of assay [6]: plasmodial surface anion channel blockers, osmotic lysis – cell-based, P. falciparum Indochina, OD700, 18 h, primary screen (AID 1157). As to conditions: P. falciparum Indochina infected erythrocytes, osmotic lysis OD700, 18 h; higher = more signal, called active from +8 up or from −8 down.
Assay [7] is described as follows: S6 kinase pathway phospho-S6 level changes – cell-based, A549, cytoblot, luminescence, serum-stimulated, primary screen (AID 1158).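 Also: serum-stimulated A549 lung adenocarcinoma cells; signal is phosphorylated S6 detected by cytoblot immunostaining with HRP secondary.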 The conditions noted are these: 5 h, higher = more signal.
In assay [8] the target is NADPH oxidase 2 (Homo sapiens) (UniProt P04839). Description: compounds shifting NOX2 Amplex Red fluorescence – cell-based, HEK293-NOX2, PMA-stimulated, NOX inhibitor project, primary screen (AID 1159). Also: test concentration not given here. As to conditions: 45 min, higher = more signal, called active from +8 up or from −8 down.
Sequence of NADPH oxidase 2 (Homo sapiens) (P04839 whole entry, looked up): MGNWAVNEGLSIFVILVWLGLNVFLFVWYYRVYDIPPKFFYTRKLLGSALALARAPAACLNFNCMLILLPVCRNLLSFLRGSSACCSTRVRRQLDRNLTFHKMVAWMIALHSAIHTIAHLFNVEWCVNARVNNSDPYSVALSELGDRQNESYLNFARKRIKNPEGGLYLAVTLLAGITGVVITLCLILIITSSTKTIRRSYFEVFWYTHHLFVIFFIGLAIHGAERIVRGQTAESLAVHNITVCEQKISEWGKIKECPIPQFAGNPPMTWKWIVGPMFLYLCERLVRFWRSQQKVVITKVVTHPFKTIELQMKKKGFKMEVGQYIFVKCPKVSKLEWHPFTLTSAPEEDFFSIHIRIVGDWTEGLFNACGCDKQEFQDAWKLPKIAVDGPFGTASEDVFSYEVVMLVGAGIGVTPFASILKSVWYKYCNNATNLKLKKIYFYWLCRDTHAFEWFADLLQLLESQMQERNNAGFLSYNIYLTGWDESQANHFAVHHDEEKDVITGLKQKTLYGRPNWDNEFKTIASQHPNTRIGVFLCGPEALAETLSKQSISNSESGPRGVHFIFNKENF
The target in assay [9] is NADPH oxidase 4 (Homo sapiens) (UniProt Q9NPH5). Description: compounds shifting NOX4 Amplex Red fluorescence – cell-based, HEK293-NOX4, tetracycline-induced, NOX inhibitor project, primary screen (AID 1160). The conditions noted are these: HEK293-NOX4, Amplex Red H2O2 fluorescence, 45 min; higher = more signal, called active from +8 up or from −8 down.
Sequence of NADPH oxidase 4 (Homo sapiens) (Q9NPH5 whole entry, looked up): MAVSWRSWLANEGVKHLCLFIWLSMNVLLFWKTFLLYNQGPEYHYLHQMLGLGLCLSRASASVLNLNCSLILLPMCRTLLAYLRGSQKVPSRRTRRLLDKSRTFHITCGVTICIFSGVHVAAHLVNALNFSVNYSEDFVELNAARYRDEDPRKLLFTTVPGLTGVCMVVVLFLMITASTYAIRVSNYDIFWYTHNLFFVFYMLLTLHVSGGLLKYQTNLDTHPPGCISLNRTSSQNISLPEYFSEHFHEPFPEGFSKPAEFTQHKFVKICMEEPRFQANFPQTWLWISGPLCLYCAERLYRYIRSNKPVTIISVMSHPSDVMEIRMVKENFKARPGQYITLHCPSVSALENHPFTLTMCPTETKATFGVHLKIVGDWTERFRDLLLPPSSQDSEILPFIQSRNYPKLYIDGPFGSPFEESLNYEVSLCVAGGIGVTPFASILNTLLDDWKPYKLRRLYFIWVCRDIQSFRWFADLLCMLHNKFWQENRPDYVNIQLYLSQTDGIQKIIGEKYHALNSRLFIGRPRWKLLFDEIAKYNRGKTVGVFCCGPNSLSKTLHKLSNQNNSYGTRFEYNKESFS
For assay [10], the target named is NADPH oxidase 5 (Homo sapiens) (UniProt Q96PH1). The experiment in a line: compounds shifting NOX5 Amplex Red fluorescence – cell-based, HEK293-NOX5, NOX inhibitor project, primary screen (AID 1161). The conditions noted are these: HEK293-NOX5, ionomycin, 45 min, higher = more signal.
Sequence of NADPH oxidase 5 (Homo sapiens) (Q96PH1 whole entry, looked up): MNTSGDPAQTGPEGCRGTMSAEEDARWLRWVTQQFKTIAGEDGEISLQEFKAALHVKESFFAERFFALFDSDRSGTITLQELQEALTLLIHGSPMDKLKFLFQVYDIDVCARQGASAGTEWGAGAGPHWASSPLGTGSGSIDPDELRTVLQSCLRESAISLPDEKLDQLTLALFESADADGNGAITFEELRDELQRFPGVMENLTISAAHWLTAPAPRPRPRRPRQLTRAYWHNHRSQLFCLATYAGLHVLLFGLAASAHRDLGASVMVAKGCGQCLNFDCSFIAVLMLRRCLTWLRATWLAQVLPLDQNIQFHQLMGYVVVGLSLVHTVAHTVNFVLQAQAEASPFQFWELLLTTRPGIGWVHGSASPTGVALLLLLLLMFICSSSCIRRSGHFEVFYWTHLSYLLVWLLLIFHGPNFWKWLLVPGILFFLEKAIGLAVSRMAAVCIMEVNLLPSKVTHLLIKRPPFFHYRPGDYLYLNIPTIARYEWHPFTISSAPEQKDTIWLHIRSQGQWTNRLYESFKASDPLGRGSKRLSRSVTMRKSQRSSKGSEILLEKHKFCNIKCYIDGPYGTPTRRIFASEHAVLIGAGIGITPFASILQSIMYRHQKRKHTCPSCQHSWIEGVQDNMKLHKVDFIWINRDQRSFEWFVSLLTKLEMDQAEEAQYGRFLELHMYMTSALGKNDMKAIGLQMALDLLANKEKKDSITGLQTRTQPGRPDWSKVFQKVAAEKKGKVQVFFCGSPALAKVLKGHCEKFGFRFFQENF
The nature of assay [11]: compound effects on lung adenocarcinoma cell viability – A549, calcein-AM fluorescence, 48 h, basal, profiling panel (AID 1162). Also: test concentration not given here. The conditions noted are these: higher = more signal.
The nature of assay [12]: compound effects on differentiated 3T3-L1 adipocyte viability – cell-based, 3T3-L1 adipocytes, calcein-AM fluorescence, 48 h, basal, profiling panel (AID 1163). Also: test concentration not given here. The conditions noted are these: 3T3-L1 adipocytes viability, higher = more signal.
The nature of assay [13]: compound effects on hepatocellular carcinoma cell viability – HepG2, calcein-AM fluorescence, 48 h, basal, profiling panel (AID 1164). Also: test concentration not given here. As to conditions: higher = more signal.
The nature of assay [14]: compound effects on multiple myeloma cell viability – MM1S, calcein-AM fluorescence, 48 h, basal, profiling panel (AID 1165). Also: test concentration not given here. The conditions noted are these: higher = more signal.
A short description of assay [15]: calcein-AM signal in unstimulated myeloma cells – cell-based, calcein-AM fluorescence, 48 h, PK04 Diversity Set, profiling panel (AID 1166).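 Also: cells grown under basal conditions without added stimulus; test concentration not given here.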 The conditions noted are these: RPMI8226 myeloma viability, higher = more signal.
Assay [16] can be described thus: JC-1 mitochondrial signal, unstimulated HepG2 cells – cell-based, JC-1 fluorescence, 24 h, 100 nL compound, profiling panel (AID 1167). Also: test concentration not given here. The conditions noted are these: HepG2 mitochondrial potential, higher = more signal.
A short description of assay [17]: JC-1 mitochondrial signal, unstimulated adipocytes – cell-based, JC-1 fluorescence, 3T3-L1 adipocytes, 24 h, 100 nL compound, profiling panel (AID 1168). Also: test concentration not given here. As to conditions: JC-1 mitochondrial fluorescence, higher = more signal, called active from +8 up or from −8 down.
Assay [18] can be described thus: JC-1 mitochondrial signal, unstimulated myeloma cells – cell-based, JC-1 fluorescence, RPMI8226, 24 h, 100 nL compound, profiling panel (AID 1169). Also: test concentration not given here. As to conditions: JC-1 mitochondrial potential fluorescence, higher = more signal.
Assay [19] can be described thus: JC-1 mitochondrial signal, unstimulated MM1S myeloma – cell-based, JC-1 fluorescence, 24 h, 100 nL compound, profiling panel (AID 1170). Also: test concentration not given here. The conditions noted are these: MM1S mitochondrial potential, higher = more signal.
Assay [20] can be described thus: resazurin metabolic signal in A549 cells – cell-based, resazurin fluorescence, 24 h, PK04 Diversity Set, profiling panel (AID 1171). Also: test concentration not given here. As to conditions: A549 viability, higher = more signal, called active from +8 up or from −8 down.

The source made the active and inactive calls.

`COc1ccc(C#Cc2ccc3c(c2)[C@]2(C(=O)N3)[C@H](c3ccc(OCCO)cc3)N3[C@H](c4ccccc4)[C@H](c4ccccc4)OC(=O)[C@H]3[C@@H]2C(=O)NC[C@H](O)c2ccccc2)cc1`: the z-score in [1] is 1.01 (inactive); in assay [3], 1.97 (inactive); in [4], 1.76 (inactive); in assay [5], -0.403 (inactive); in [6], 1.08 (inactive); in assay [7] it was 0.0701. The z-score in [8] is 0.893 (inactive); in assay [9], 0.194 (inactive); in [10], -0.0443; in [11], 0.357; in assay [12], -0.177; in [13], 1.08. For the same compound, the z-score in assay [14] is 0.373; in [15] it was -1.46; in assay [16], -1.04; in [17], 4.7 (inactive); in assay [18], -0.808; in [19] it was -1.4. Also, the z-score in assay [20] was 0.0652 (inactive). For the same compound, in assay [2], the composite z-score turned out to be 0.145.

For `[N-]=[N+]=Nc1ccccc1[C@H]1OC(c2ccc(OCCCO)cc2)=N[C@@]1(Cc1ccccc1)C(=O)NCCN1CCOCC1`, the z-score in [1] was 0.378 (inactive); in assay [3] it was 33.5 (active); in [4], 30.9 (active); in assay [5], 2.73 (inactive); in assay [6], 8.84 (active); in assay [7], 0.138. For the same compound, the z-score in [8] was -1 (inactive); in assay [9], 0.585 (inactive); in assay [10] it was 1.57; in assay [11], -0.449; in assay [12], 0.91; in [13] it was -1.21. The z-score is -2 in assay [14]; -3.41 in [15]; 2.36 in assay [16]; 1.83 (inactive) in [17]; -1.06 in [18]; -0.638 in assay [19]. In addition, the z-score in assay [20] is -2 (inactive). Further, the composite z-score in [2] was 0.31.

Regarding `CCCCC[C@H]1OC[C@@]23C=C(Br)[C@@H](CC12)[C@@]1(CO1)C3=O` (stereo not given in full), the z-score in assay [1] is -1.12 (inactive); in assay [3] it was 1.66 (inactive); in assay [4], 0.533 (inactive); in [5], 0.487 (inactive); in [6], 0.184 (inactive); in assay [7] it was -0.446. Further, the z-score in [8] was -0.459 (inactive); in assay [9], 0.438 (inactive); in assay [10] it was 0.134; in [11] it was 0.433; in assay [12] it was -0.0037; in assay [13] it was -0.424. The z-score in assay [14] is -2.8; in assay [15], -1.5; in assay [16], -1.76; in assay [17], -0.498 (inactive); in [18], -0.314; in assay [19], -0.824. Further, the z-score in [20] was -0.612 (inactive). The composite z-score in [2] is -0.294.

Turning to `CC(=O)NCCCC[C@@H]1NC(=O)[C@@H]2C[C@H](C(=O)NCCCCCN)[C@H](c3cccc(OCCO)c3)N2C1=O`, the z-score is 2.26 (inactive) in assay [1]; 2.03 (inactive) in assay [3]; -0.543 (inactive) in [4]; 1.98 (inactive) in assay [5]; -1.27 (inactive) in [6]; 4.55 in assay [7]. Also, the z-score in assay [8] is 1.14 (inactive); in assay [9], 1.06 (inactive); in assay [10], 1.74; in assay [11] it was 1.3; in [12], 0.749; in assay [13], 0.74. Moreover, the z-score is 0.151 in [14]; 1.3 in assay [15]; 0.0102 in assay [16]; 0.608 (inactive) in assay [17]; -0.721 in [18]; -0.0434 in assay [19]. Moreover, in assay [20], the z-score is 0.914 (inactive). The composite z-score in assay [2] is -0.22.

On to `C=C[C@H](C)[C@H](OC(=O)Nc1ccc(SC)cc1)c1ccc(OCCO)cc1`, for which the z-score in assay [1] is -1.79 (inactive); in [3] it was 27.6 (active); in [4] it was 15.6 (active); in [5] it was 1.91 (inactive); in assay [6] it was 0.184 (inactive); in assay [7], 1.58. Further, the z-score in assay [8] was -0.831 (inactive); in assay [9], -0.356 (inactive); in assay [10] it was -0.756; in assay [11], 0.0889; in [12] it was 0.954; in [13], -0.47. For the same compound, the z-score in assay [14] was -0.889; in assay [15], -2.41; in assay [16], -2.67; in assay [17] it was 0.508 (inactive); in assay [18], -0.781; in assay [19], -0.72. Further, the z-score in assay [20] is -1.48 (inactive). In assay [2], this compound displayed a composite z-score of 0.329.

These data come from PubChem BioAssay.
